Bioassay records as filed in PubChem.
CYP2C19 activ – activators of human cytochrome P450 2C19; P33261; recombinant CYP2C19, luciferin-H EGE luminescence; stronger effect = higher value; 0 = fully inhibited enzyme, 1 = untreated enzyme; activation factor at 5 µM; 96,000 tested, under 10 active; AID 1025;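 active means activation factor of at least 2 at 5 µM in the primary screen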
CYP2C19 inh – blocks human cytochrome P450 2C19. P33261. CYP2C19 Supersomes, luciferin-H EGE luminescence, 30 min. inhibition, % at 5 µM. actives 21% (n = 96,000);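 active means CYP2C19 inhibition above a set limit at 5 µM in the primary screen, cut at about 50% in these data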
CYP2C9 inhib – inhibitors of human CYP2C9; CYP2C9 Supersomes, luciferin-H conversion, luminescence; inhibition, % at 5 µM; actives 20% (n = 96,000); AID 777;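 active means blocking of liver enzyme CYP2C9 beyond about 50% at 5 µM, limit read from the data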
Target sequence (P11712 whole entry, looked up): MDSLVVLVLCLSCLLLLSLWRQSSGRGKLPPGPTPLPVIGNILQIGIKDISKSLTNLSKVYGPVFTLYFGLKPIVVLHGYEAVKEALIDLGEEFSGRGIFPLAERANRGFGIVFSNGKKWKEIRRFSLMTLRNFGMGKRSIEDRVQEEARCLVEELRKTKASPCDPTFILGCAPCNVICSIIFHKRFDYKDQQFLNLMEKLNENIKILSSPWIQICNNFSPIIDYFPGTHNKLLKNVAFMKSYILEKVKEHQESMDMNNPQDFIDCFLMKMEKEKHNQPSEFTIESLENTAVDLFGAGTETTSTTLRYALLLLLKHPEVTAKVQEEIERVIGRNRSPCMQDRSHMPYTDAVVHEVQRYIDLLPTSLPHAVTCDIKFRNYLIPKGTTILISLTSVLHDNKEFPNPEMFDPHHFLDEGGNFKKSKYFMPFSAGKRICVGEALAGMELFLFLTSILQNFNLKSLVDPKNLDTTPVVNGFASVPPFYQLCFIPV
CYP2C9 activ – increases human cytochrome P450 2C9 activity; P11712; recombinant CYP2C9, luciferin-H conversion, luminescence; stronger effect = higher value; factor 1 = untreated enzyme, 0 = blocked; activation factor at 5 µM; actives 1.4% (n = 96,000); AID 1024;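 active means activation factor of 2 or more for CYP2C9 at a 5 µM dose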
Measles CPE – protection of cells from measles virus; Measles virus-infected cells, CPE protection, absorbance; actives 1.5% (n = 140,000); AID 841; protection (pct of control), % at 4 µM; in the data active means protection mostly above about 24%, no sharp cut-off; inactive means mostly below about 26%
Hits are given with their value; – = inactive; · = no result shown. The list is not random: actives were taken first. Their share in the collection is about 22%.

SMILES	CYP2C19 activ	CYP2C19 inh	CYP2C9 inhib	CYP2C9 activ	Measles CPE
COc1ccc(OC)c2c1CCC1NCCOC21 (stereo not drawn)	·	·	·	·	–
C[C@H]1CCCC(=O)CCC/C=C/c2cc(O)cc(O)c2C(=O)O1	–	88	90	–	–
O=c1[nH]c(=S)n(Cc2ccc(F)cc2)c(O)c1/C=N/N1CCCCC1	·	·	·	·	–
CC(=NCC1CCCO1)c1c(O)n(Cc2ccccc2)c(=O)[nH]c1=O (stereo not drawn)	–	–	–	–	36
CC12CCC3C(CCC4C/C(=N/O)CCC43C)C1CCC2O (stereo not drawn)	·	·	·	·	41
CCOc1ccc(CC2C(=O)NC(=O)N(c3ccc(CC)cc3)C2=O)cc1 (stereo not drawn)	–	–	67	–	–
CC(C)OC(=O)C1C(=O)NC2(C)CC1c1ccccc1O2 (stereo not drawn)	–	60.5	–	–	–
COC(=O)c1c(C)[nH]c(C(=O)C(Cc2ccccc2)N(C)C)c1C (stereo not drawn)	–	92	92	–	–
CC(=O)Nc1cc(C(=O)N2CCC3(CC2)OCCO3)ccc1S(=O)(=O)c1ccc(C)cc1	–	–	–	–	–
CCOc1cccc(OCC)c2c(C)[n+](CC3CCCO3)c(C)c1-2 (stereo not drawn)	–	–	–	–	–
O=c1c2ccccc2nc(-c2ccoc2)n1-c1ccccc1Cl	–	–	–	–	–
CC(=O)c1ccc(OC(NC(=O)c2ccco2)C(Cl)(Cl)Cl)cc1 (stereo not drawn)	–	–	–	–	–
O=C(Nc1ccc(F)cc1F)c1cccnc1Oc1cccc(C(F)(F)F)c1	–	–	–	–	–
CC(O)(CS(=O)(=O)c1cccc(C(F)(F)F)c1)C(=O)Nc1cccc(C(F)(F)F)c1 (stereo not drawn)	–	51	–	–	–
COc1ccc(C2SCC(=O)Nc3c2c(C)nn3-c2ccccc2)cc1 (stereo not drawn)	–	–	52	–	–
CCOC(=O)C1C(=O)NC23CCCC2C1c1ccccc1O3 (stereo not drawn)	–	–	–	–	–
COc1ccc(CCn2c(O)c(C=NCCCO)c(=O)[nH]c2=O)cc1OC	–	–	–	–	–
C=C1C(O)(c2ccccc2)C2CC[N+]1(C)CC2 (stereo not drawn)	–	–	–	–	–
CN(C)C(Cc1ccc(Cl)cc1)C(=O)c1ccccc1 (stereo not drawn)	·	·	·	·	–
CC(C)N1CCN(c2ccc(O)cc2)CC1	·	·	·	·	–
CCCC(=O)NC(Oc1ccccc1Cl)C(Cl)(Cl)Cl (stereo not drawn)	–	80	59	–	–
O=C(CNS(=O)(=O)c1ccc(Br)s1)N1CCC2(CC1)OCCO2	–	58	–	–	–
CCN1/C(=C\C=C\C2=[N+](CC)c3ccccc3C2(C)C)C(C)(C)c2ccccc21	–	92	69	–	–
O=c1c2ccccc2nc(N2CCCC2)n1-c1ccc(Cl)cc1	–	67	–	–	–
COc1ccc(CC[n+]2cc(/N=C(\C)[O-])on2)cc1OC	·	·	·	·	35
SMILES	CYP2C19 activ	CYP2C19 inh	CYP2C9 inhib	CYP2C9 activ	Measles CPE
CN(C)C(=O)Oc1c(Cl)cc(Cl)c2ccccc12	–	–	–	3.1	–
CCCCc1ccc2[nH]cc(CCN)c2c1	–	–	63	–	–
O=C(NC(Oc1ccccc1)C(Cl)(Cl)Cl)c1ccccc1 (stereo not drawn)	–	–	–	–	–
CCOC(=O)c1c(C)[nH]c(C(=O)C(Cc2ccccc2)N(C)C)c1C (stereo not drawn)	–	–	84	–	–
CN1C(=O)N(C)C(=O)C2(Cc3c(nc4ccccn4c3=O)N3CCc4ccccc4C32)C1=O (stereo not drawn)	–	–	–	–	40
CCOC(=O)c1cc(C)n(CCc2cnc[nH]2)c1C	–	100	99	–	–
Cc1cccc(OP(=O)(Oc2ccccc2)OC(c2ccccc2)C(F)(F)F)c1 (stereo not drawn)	·	·	·	·	–
N#CC1=C(N)Oc2c(c(=O)oc3ccccc23)C1c1ccncc1 (stereo not drawn)	–	57	96	–	–
O=c1c2ccccc2nc(-c2cccs2)n1-c1ccccc1	–	–	–	–	–
Cc1nc2sccc2c(=O)n1-c1ccccc1Cl	–	63	–	–	–
CC1=C(/C=C/c2ccccc2)CCN(C)C1	–	–	–	–	–
Cc1cc(Br)ccc1N1C(=O)CC(=O)NC1=O	–	–	–	–	38
Cc1cccc(C)c1NC(=O)CN(C)CC(=O)Nc1ccc(C#N)c(Cl)c1	–	–	53	–	–
CCOC(=O)C(NC(=O)CC)(Nc1ccc(C(O)(C(=O)OCC)C(F)(F)F)cc1C)C(F)(F)F (stereo not drawn)	–	–	54	–	–
CCN(C(=O)Oc1ccccc1)c1ccc(C(O)(C(=O)OC)C(F)(F)F)cc1 (stereo not drawn)	·	·	·	·	–
CCCCn1c(O)c(C(C)=Nc2ccc(C(=O)O)cc2)c(=O)[nH]c1=O	–	–	–	–	–
COc1ccc(/C=C2/C(=O)NC(=O)N(C3CCCCC3)C2=O)cc1CSc1ccccn1	–	56	–	–	–
COC(=O)C1=C(N)Oc2c(c(=O)oc3ccccc23)C1c1cccnc1 (stereo not drawn)	–	–	92	–	–
COc1cc(/C=C/C(=O)c2c(O)n(CCc3ccccc3)c(=O)[nH]c2=O)ccc1O	·	·	·	·	–
CN1CCN(C(=O)OC2c3nccnc3C(=O)N2c2ccc(Cl)cn2)CC1 (stereo not drawn)	·	·	·	·	–
CCCCn1c(O)c(C(C)=NC(C)c2ccccc2)c(=O)[nH]c1=O (stereo not drawn)	–	54	77	–	–
CC(C)(C)c1ccc(O)c(CN2CCN(c3ccccc3)CC2)c1	–	–	–	–	–
CCOC(=O)N(CC)c1ccc(C(O)(C(=O)OCC)C(F)(F)F)cc1 (stereo not drawn)	–	58	77	–	–
CCOC(=O)c1c(C)n(Cc2ccccc2)c2ccc(OCC(O)Cn3nc(C)nc3C)cc12 (stereo not drawn)	–	54	62	–	–
CNP(=S)(NC)OCCOc1ccc(OC)cc1	–	84	–	–	–
SMILES	CYP2C19 activ	CYP2C19 inh	CYP2C9 inhib	CYP2C9 activ	Measles CPE
CCC(=O)c1cc(F)c(N2CCN(CC)CC2)cc1C	–	–	–	–	–
Oc1c(Br)cc(Br)cc1CN1CCN(Cc2ccccc2)CC1	–	74	–	–	–
CCOC(=O)c1c(C)n(C(C)C)c2ccc(OC(=O)c3ccc(N4C(=O)CCC4=O)cc3)cc12	·	·	·	·	–
C=C1N2CCC(CC2)C1(O)c1ccccc1C (stereo not drawn)	–	–	–	–	–
Cc1cc(/C=C2\C(=O)NC(=O)N(c3cccc(Br)c3)C2=O)c(C)n1C	·	·	·	·	39
Cc1cc(Cl)ccc1OCC(=O)N1CCN(C)CC1	–	–	–	–	–
